Sampled rows, rich in hits. Any-hit rate of the full collection: about 6.2%.
KB-3-1 tox = kills parental KB-3-1 adenocarcinoma cells. actives 1.4% (n = 400,000). Potency, µM (series often up to 46.1 µM), usual class: cytotoxic. AID 1347075. KB-3-1 viability, CellTiter-Glo ATP luminescence, 72 h; note: % is set by controls: 0 for no effect and ±100 for the full control effect; nearly all actives have a fitted effect of over 60% in size
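Here the drug-naive KB-3-1 line serves as comparator for MDR sub-line selectivity; cells received compound titrations, 72 h at 37 °C, then CellTiter-Glo readout.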
HT1080-NT tox = kills 2HG-producing HT-1080-NT fibrosarcoma cells | HT-1080-NT fibrosarcoma viability, CellTiter-Glo ATP luminescence, 48 h | Potency, µM (series often up to 46.1 µM), for inactives: at the highest dose activity, negative = less viability, usual class: cytotoxic | actives 1.6% (n = 360,000);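 note: NT is the 2HG producing partner of a matched IDH1 knockdown line; 0% = DMSO-treated cells and -100% = media-only wells without cells; nearly all actives have a fitted effect of over 55% in size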
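Toxicity toward the 2HG-producing NT line was scored as %Activity, normalised to DMSO and no-cell wells, from CellTiter-Glo luminescence after 48 hours' treatment.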
ATXN viability = reduces viability in counter-screen for ATXN expression inhibitors | S2 cells (HEK-293 line with an ATXN2-luciferase reporter) viability, CellTiter-Fluor protease fluorescence, 24 h | Potency, µM (doses to about 56.7 µM), usual class: cytotoxic | actives 0.49% (n = 400,000) | AID 651635; note: nearly all actives have a fitted effect of over 40% in size
KB-V1 MDR tox = KB-V1 MDR subline cytotoxicity; KB-V1 MDR cells viability, CellTiter-Glo, 72 h; AID 1347076; Potency, µM (titrated, usually from 46.1 µM), most hits filed as cytotoxic; actives 3.4% (n = 400,000); note: % is set by controls: 0 for no effect and ±100 for the full control effect; nearly all actives have a fitted effect of over 60% in size
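Readout: CellTiter-Glo luminescence, 10 min after addition. Cells: KB-V1 MDR subline, 72 h at 37 degrees C with compound. Analysis: corrected, normalized data fitted to concentration-effect curves.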
ATXN2 expr inh = inhibitors of ATXN2 expression | HEK-293 ATXN2-luciferase reporter, luminescence, 24 h | Potency, µM (series often up to 57 µM), for the others: at the highest dose activity change, negative = inhibition, actives largely listed as inhibitors | actives 0.72% (n = 360,000); note: % is set by controls: 0 for no effect and ±100 for the full control effect; nearly all actives have a fitted effect of over 55% in size
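ATXN2-luciferase reporter cells (luciferase flanked by upstream and downstream ATXN2 gene portions) were treated 24 h at 37 °C with compounds at up to 57 uM. SteadyGlo luminescence gave expression; GF-AFC fluorescence gave viability.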
HT1080 IDH1KD tx = kills HT-1080 cells with IDH1 knockdown | HT-1080 IDH1 knockdown viability, ATP luminescence, 48 h | Potency, µM (top dose mostly 46.1 µM), for inactives: top-dose activity, negative = toxicity, most hits filed as cytotoxic | actives 2% (n = 360,000) | AID 686971;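 note: 0% = DMSO wells and -100% = cell-free medium wells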
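HT-1080-IDH1KD cells (IDH1 knocked down), 750/well in RPMI with 5% FBS, treated with compound 48 h at 37 degrees C. Viability by CellTiter-Glo luminescence, normalised to DMSO and no-cell wells; concentration-response curves classed.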
* = called active by the depositor; i = inactive; ? = inconclusive; . = no result shown. Calls come from the whole dose curve; as a rule, active = well fitted curve in the direction sought with a large enough effect; inconclusive = small, poorly fitted or top-dose-only effect, or another doubt; inactive = no such curve, though single readings can be large; an effect the other way counts as inactive or inconclusive. Potency is the fitted concentration of half-maximal effect.

SMILES | KB-3-1 tox | HT1080-NT tox | ATXN viability | KB-V1 MDR tox | ATXN2 expr inh | HT1080 IDH1KD tx
CNC(=O)c1c(-c2ccc(F)cc2)oc2cc(N(CCO)S(C)(=O)=O)c(C3CC3)cc12 | . | . | . | . | -19% | .
CC(=O)Nc1ccc(NC(=O)c2cc(C)nn2-c2ccccc2)cc1 | i | 5% | i | i | 4% | 2%
COc1ccc(OC)c(NC(=O)Cn2cnc3sc(C)c(S(=O)(=O)N4CCN(c5ccccc5OC)CC4)c3c2=O)c1 | i | . | i | i | 3% | .
Cc1sc(NC(=O)c2ccco2)c(C(c2cccnc2)N2CCC(C)CC2)c1C (stereo unspecified) | 18µM* | 21µM* | ? | ? | ? | 4.6µM*
Cc1cccc(-n2cc(CN(C)Cc3nccn3C)c(-c3cccc(F)c3)n2)c1 | i | ? | ? | i | . | ?
COc1cccc(-c2cc(C(=O)Nc3c(C)nn(Cc4ccccc4)c3C)no2)c1 | i | -7% | i | i | -3% | ?
CCOC(=O)c1c(C)sc2c1N(C(=O)CN(CC)CC)c1ccccc1S2 | i | -3% | ? | i | -10% | -3%
Cc1ccc(S(=O)(=O)N(CCC(=O)NCC(c2ccccc2)N(C)C)c2ccccc2)cc1 (stereo unspecified) | i | -10% | ? | 10µM* | -12% | 13%
C=CCCC(=O)Nc1nc(C)c(-c2csc(Nc3cc(Cl)ccc3OC)n2)s1 | ? | -9% | ? | ? | -26% | ?
CC/C=C1/N=C2C(=O)N(C)C(=O)N=C2N(C)N1 | 18µM* | . | . | i | . | .
O=C(CCc1ccc(S(=O)(=O)N2CCOCC2)cc1)Nc1nc(COc2ccccc2)cs1 | 5.2µM* | ? | i | 2.9µM* | ? | ?
COc1ccc(C)cc1-n1c(SCC(=O)Nc2cc(C)on2)nc2ccccc2c1=O | ? | -27% | i | 18µM* | 1% | -27%
COCCCN1C(=O)C(CC(=O)NCc2cccc3ccccc23)CC(C(=O)N2CCCCCC2)=C1C (stereo unspecified) | . | -2% | . | 10µM* | . | -8%
COc1cccc(C(=O)Nc2cccc3ccccc23)c1 | i | 1% | ? | i | 2% | 3%
CN(C)c1ccc(N=Nc2nccs2)cc1 | i | -15% | 10µM* | i | . | -26%
CCCOc1ccc(C2=NC(c3ccc(F)cc3)=Nc3ccc(OC)cc3N2)cc1 | i | . | i | i | 1% | .
C=CCCC(=O)Nc1nc(C)c(-c2csc(Nc3ccccc3OC)n2)s1 | 7.3µM* | ? | ? | ? | -20% | 16µM*
COC(=O)c1ccc2nc(C)cc(Nc3ccccc3C)c2c1 | i | -16% | i | i | -19% | -5%
CCn1c(COc2ccc(=O)n(-c3ccccc3)n2)nnc1SCc1ccccc1 | i | 3% | i | i | 0% | 3%
COc1cc(C(=O)NCc2cccs2)ccc1OCc1c(C)noc1C | i | 13% | i | i | 23% | 15%
CCOC(=O)c1c(C)[nH]c(C(=O)CSc2ccc(Cl)cc2)c1C | i | -14% | i | 18µM* | 34% | ?
CCC1CN(Cc2cccc3nccnc23)Cc2cc(OC)ccc2O1 (stereo unspecified) | . | . | i | . | . | .
Cc1cccc(Nc2nc(N)c([N+](=O)[O-])c(N3CC(C)CC(C)C3)n2)c1 (stereo unspecified) | ? | 16µM* | ? | 21µM* | -16% | 21µM*
CCc1nnc2c(Nc3cccc(F)c3)nc3ccc(C(=O)c4ccccc4)cc3n12 | ? | . | i | 9.2µM* | -16% | .
O=C(Cc1c(F)cccc1Cl)Nc1ccc(S(=O)(=O)Nc2nccs2)cc1 | i | -7% | i | i | -17% | -8%
Cc1c2cnn(CC(=O)NCC(C)c3ccccc3)c(=O)c2c(C)n1Cc1cccc(Cl)c1 (stereo unspecified) | i | . | . | i | . | .
CC(=O)NCCNC(=O)c1ccc(Sc2ccccc2)c([N+](=O)[O-])c1 | i | -3% | . | i | . | -2%
COc1cccc(-c2nc(CSCC(=O)N3CCc4ccccc43)c(C)o2)c1 | ? | 0% | i | 10µM* | -7% | 12%

Screening data deposited in PubChem by National Center for Advancing Translational Sciences (NCATS).
